Bioassay records from PubChem BioAssay.
LEDGF integ inh: blocks HIV-1 LEDGF/p75-dependent DNA integration. TR-FRET IN-LEDGF/p75 DNA integration, Eu/Cy5. inhibition, % at 3.7 µM. 370,000 compounds, 0.64% hits. AID 743269;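 active = inhibition above the screen-wide mean plus 3 SD, cut at about 13% in these data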;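 also: signal is the Cy5 over europium emission ratio at 671 and 618 nm; 0% = plate median of compound wells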
PRMT1 inh: PRMT1 (human) inhibition, primary screen; Q99873; recombinant PRMT1, activity-based probe fluorescence polarization; inhibition, % at 2.79 µM; 370,000 compounds, 1.3% hits; AID 652257;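 active = inhibition above about 21% made by adding two undisclosed values, limit read from the data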
UHRF1 MBD2 ctr: UHRF1 methyl-DNA binding inhibition | inhibition, % at 4.4 µM | Q96T88 | 370,000 compounds, 0.75% hits | UHRF1 binding to methylated oligo, TR-FRET | AID 687016;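 also: UHRF1 SRA domain binding a hemimethylated CpG hairpin DNA probe; 0% = median of test compound wells and 100% = reference inhibitor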
rCAG RNA binder: binds r(CAG) RNA repeats | AID 651821 | 370,000 compounds, 1.3% hits | inhibition, % at 3 µM | r(CAG) RNA repeat, TO-PRO-1 dye displacement fluorescence;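 active = inhibition above the plate cutoff, the mean of all test compounds on that plate plus 3 SD, cut at about 35% in these data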;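 also: 0% = DMSO alone and 100% = 100 µM mitoxantrone as full dye displacement; higher means more dye released from RNA so lower well fluorescence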
MBD2 DNA inh: MBD2-methylated oligo binding inhibition. Q9UBB5. TR-FRET, MBD2 binding to methylated oligonucleotide. inhibition, % at 4.4 µM. 370,000 compounds, 0.31% hits. AID 686964; in the data active = inhibition above about 13%
ABHD5-PLIN5 inh: blocks binding of human ABHD5 to perilipin-5; Q00G26+Q8WTS1; 360,000 compounds, 0.78% hits; Split G. princeps luciferase complementation, luminescence, 4 h; inhibition, % at 4 µM; AID 602281;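 active = inhibition above the mean inhibition across every tested compound plus 3 SD, cut at about 22% in these data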;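 also: 0% = DMSO only wells and the 100% control is not disclosed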
Target sequence (Q00G26 whole entry, looked up): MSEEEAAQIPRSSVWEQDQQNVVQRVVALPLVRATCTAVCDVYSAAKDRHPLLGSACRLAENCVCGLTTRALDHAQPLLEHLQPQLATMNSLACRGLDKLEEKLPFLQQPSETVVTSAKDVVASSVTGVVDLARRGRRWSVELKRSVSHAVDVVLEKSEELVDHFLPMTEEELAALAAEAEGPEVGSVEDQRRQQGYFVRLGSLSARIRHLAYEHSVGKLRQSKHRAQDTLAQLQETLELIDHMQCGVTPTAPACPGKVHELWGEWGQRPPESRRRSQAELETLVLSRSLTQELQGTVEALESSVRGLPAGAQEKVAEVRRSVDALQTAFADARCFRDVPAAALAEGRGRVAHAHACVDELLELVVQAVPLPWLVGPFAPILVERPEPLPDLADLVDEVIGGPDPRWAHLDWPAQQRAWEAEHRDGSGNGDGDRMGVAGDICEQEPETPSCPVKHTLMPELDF
Target sequence (Q8WTS1 whole entry, looked up): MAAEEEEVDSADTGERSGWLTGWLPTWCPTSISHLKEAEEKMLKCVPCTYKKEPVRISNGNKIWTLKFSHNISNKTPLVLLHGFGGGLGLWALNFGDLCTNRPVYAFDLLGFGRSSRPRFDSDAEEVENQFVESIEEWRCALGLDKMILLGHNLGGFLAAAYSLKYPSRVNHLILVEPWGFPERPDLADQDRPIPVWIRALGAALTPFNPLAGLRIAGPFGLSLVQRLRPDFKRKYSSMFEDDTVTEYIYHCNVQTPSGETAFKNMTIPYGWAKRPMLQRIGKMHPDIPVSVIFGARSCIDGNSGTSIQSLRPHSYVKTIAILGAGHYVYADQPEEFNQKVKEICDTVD
UHRF1 ctr MBD2: inhibits human UHRF1 binding to methylated oligonucleotide, MBD2 counter-screen. inhibition, % at 4.4 µM. shares compounds with MBD2 DNA inh. TR-FRET. 1,000 compounds, 25% hits;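 also: UHRF1 SRA domain binding a labeled hemimethylated CpG hairpin DNA; 0% = vehicle only and 100% = reference inhibitor with vehicle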
MBD2 DBD conf: MBD2-DBD methyl-DNA binding inhibition, TR-FRET confirmation; TR-FRET MBD2-DBD binding to methylated oligonucleotide; inhibition, % at 4.4 µM; 1,000 compounds, 26% hits; shares compounds with MBD2 DNA inh; in the data active = inhibition above about 14%
An asterisk follows results filed as active; x = no result shown. Sampled rows, rich in hits. Any-hit rate of the full collection: about 4.1%. Rule as the data show it, unless noted: active = inhibition above about 21%; inactive = the rest.

SMILES | LEDGF integ inh | PRMT1 inh | UHRF1 MBD2 ctr | rCAG RNA binder | MBD2 DNA inh | ABHD5-PLIN5 inh | UHRF1 ctr MBD2 | MBD2 DBD conf
Cc1c(NS(=O)(=O)c2cccs2)cccc1-c1nc2cccnc2s1 | 1.2 | 5.1 | 4.8 | 12.5 | 5.0 | -0.9 | x | x
COC(=O)[C@H](Cc1ccccc1)N1CC(N2CCCC2)CS1(=O)=O (some centres undefined) | 0.3 | 2.3 | 1.1 | 3.4 | -0.3 | x | x | x
Nc1cc(Nc2ccccc2)ccn1 | -4.0 | -1.9 | -0.6 | 1.6 | 44.4* | -3.0 | 7.2 | 1.7
CCOC(=O)[C@]12CCCCC/C=C\1N(CCc1ccc(Cl)cc1)C(=O)[C@H]2CC(=O)NCc1cccc2ccccc12 | 0.2 | -0.7 | -1.8 | 7.2 | 2.6 | x | x | x
CCC(C)[C@H](NC(=O)NC1CCN(Cc2ccccc2)CC1)C(=O)OC (some centres undefined) | 1.8 | -0.8 | -1.3 | 3.9 | 15.1* | -6.9 | 8.2 | 7.7
O=C(O)c1cccc2c3c([nH]c12)CCCC3 | -3.0 | 3.1 | 0.5 | 0.1 | 18.1* | 3.9 | 5.1 | 2.5
CC(C)CNc1cccc2c1S(=O)(=O)N[C@@H](C)CO2 | 3.2 | -4.2 | 15.4 | 1.2 | 4.5 | x | x | x
COc1cccc(N(C)C(=O)[C@@H](C)[C@@H](O)c2ccc(C(C)=O)cc2)c1 | -2.7 | -3.0 | -2.2 | -0.4 | -2.4 | x | x | x
N#Cc1c(-c2ccccc2Cl)c2c([nH]c1=O)-c1ccccc1OC2 | 1.9 | 3.2 | 1.8 | 24.0 | 20.6* | -3.0 | 4.2 | 2.5
Cc1ccc(OC2CCN(C(=O)[C@@H](Cc3ccccc3)NC(=O)[C@H]3O[C@@H](n4ccc(=O)[nH]c4=O)[C@H](O)[C@@H]3O)CC2)cc1 | -2.9 | -4.7 | -1.4 | 1.7 | -4.6 | x | x | x
O=C(O)c1ccc2c(c1)C1C=CCC1C(c1cc3c(cc1Br)OCO3)N2 (centres undefined) | -1.9 | -5.6 | 0.7 | 34.4 | 2.8 | 0.8 | x | x
Cc1ccc(Br)cc1S(=O)(=O)Nc1cccnc1 | 11.3 | -0.7 | 35.9* | 0.1 | 18.5* | 9.1 | 1.5 | 4.3
COc1ccc(CNC(=O)CCS(=O)(=O)c2ccc3c(c2)oc(=O)n3C)cc1 | -0.9 | -3.1 | 1.5 | 4.2 | 39.2* | -3.6 | 5.4 | 3.5
CCN(C(=O)[C@@H](C)[C@@H](O)c1ccc(Cl)cc1)c1ccccc1 | 7.8 | -5.5 | 0.9 | 0.0 | -3.9 | x | x | x
Cc1ccc(C(=O)c2ccccc2C(=O)O)s1 | -2.9 | -3.8 | 25.9* | -1.2 | 15.8* | -0.9 | 41.2* | 13.7*
CCOc1cccc(CN2CCCC(CNC(=O)c3cccc(OC)c3OC)C2)c1 (centres undefined) | 1.7 | 5.9 | 5.2 | -8.0 | 15.8* | -6.9 | 5.8 | 1.5
COc1ccc(CN2CCN(Cc3ccc(C)cc3)CC2)c(OC)c1 | -0.6 | 2.8 | 1.0 | -5.3 | 31.6* | 0.8 | 4.4 | 3.0
COc1ccc(OC)c(/C=C/c2ccc3cccc(O)c3n2)c1 | 0.8 | 3.2 | 16.1 | 9.6 | 0.1 | 10.9 | x | x
Cc1ccccc1NC(=O)c1ccc2nccnc2c1 | 1.5 | 0.6 | 1.2 | -3.4 | 16.2* | 0.2 | 5.9 | -1.0
COc1cc(OC)cc(-c2oc3cccnc3c2C#CCCO)c1 | 0.5 | 5.6 | 2.2 | 2.7 | 20.8* | -0.2 | 1.7 | 0.3
O=C(NCc1ccccc1Cl)C1CCN(S(=O)(=O)N2CCCCC2)CC1 | -0.7 | 4.0 | 24.8* | -3.7 | 19.6* | -2.8 | 4.2 | 0.8
O=C1c2ccccc2C(=O)c2c(NCCCN(CCO)CCO)cccc21 | -2.5 | 2.2 | 36.4* | 6.2 | 55.8* | 11.5 | 56.9* | 59.2*
COc1ccc(C(=O)NCc2nnc(SCC(=O)c3ccccc3)o2)cc1 | -0.1 | -6.4 | -0.8 | -2.0 | -4.6 | -7.2 | x | x
O=C1NC2c3c(Cl)sc(Cl)c3C(=O)C2O1 (centres undefined) | 10.6 | 17.1 | 34.8* | 30.8 | 14.5* | 12.4 | 32.3* | 16.1*
O=C1CC(c2ccc(S(=O)(=O)N3CCN(c4ccccc4)CC3)cc2)CN1 (centres undefined) | 1.6 | -0.9 | -0.3 | -1.5 | 32.5* | 2.1 | 6.4 | 0.8
SMILES | LEDGF integ inh | PRMT1 inh | UHRF1 MBD2 ctr | rCAG RNA binder | MBD2 DNA inh | ABHD5-PLIN5 inh | UHRF1 ctr MBD2 | MBD2 DBD conf
C[C@@H]1Cc2cc(O)cc(O)c2C(=O)O1 | 1.4 | -4.1 | -3.0 | 3.5 | -9.9 | x | x | x
COc1ccc(OCc2cc(C(=O)NC(C)Cc3cccnc3)no2)c(Cl)c1 (centres undefined) | -2.5 | 0.8 | -2.4 | -7.7 | -6.5 | -3.8 | x | x
CCN(C(=O)CCc1cn(CC)c2ccccc12)c1ccc(Oc2cccnc2)cc1 | 2.3 | -7.0 | 4.1 | 2.3 | 2.4 | x | x | x
NC(=O)c1cc[n+](CC2=C(C(=O)O)N3C(=O)[C@@H](NC(=O)C(c4ccccc4)S(=O)(=O)[O-])[C@H]3SC2)cc1 (some centres undefined) | x | x | x | x | x | -3.0 | x | x
Cn1cccc1CC(=O)N/N=C/C=C/c1ccco1 | 47.6* | 14.6 | 52.7* | 23.7 | 22.8* | 11.1 | 26.2* | 24.2*
COC(=O)c1cc2c(c3c4cc(C)ccc4n(S(=O)(=O)c4cccc(C)c4)c13)C(=O)N(Cc1ccc(N(C)C)cc1)C2 | 1.0 | -0.8 | -0.2 | 13.2 | -0.1 | x | x | x
Cc1ccc(Nc2c(-c3ccc(C)o3)nc3ncccn23)cc1 | -2.1 | 11.3 | -3.2 | -4.2 | -3.1 | 2.6 | x | x
COC(=O)[C@]12C[C@H](CC(=O)NCc3cccc(C(F)(F)F)c3)C(=O)N(Cc3cccc4ccccc34)C1=C[C@H](C(C)(C)C)O[C@@H]2C | -0.7 | 2.5 | -0.4 | 2.1 | 25.2* | x | -0.3 | 2.1
Nc1nc2c(ncn2[C@@H]2O[C@H](C(=O)NCC(c3ccccc3)c3ccccc3)[C@@H](O)[C@H]2O)c(=O)[nH]1 | -2.4 | 2.4 | 2.2 | 6.1 | 0.3 | x | x | x
Cc1ccc(C(=O)CSc2nnc3ccccn23)c(C)c1 | -3.4 | 2.6 | 1.0 | -6.6 | 4.9 | 7.7 | x | x
O=C(CSc1nc2ccccc2nc1N1CCOCC1)N1CCN(c2cccc(C(F)(F)F)c2)CC1 | -0.2 | -1.2 | -0.2 | 4.4 | 0.9 | x | x | x
COc1ccc(C(=O)CSc2nnc(-c3cccnc3)n2-c2ccc(C)cc2)cc1 | 0.3 | 1.1 | -1.8 | 2.5 | 1.1 | x | x | x
COc1cccc(CNC(=O)C2(C)Oc3ccccc3NC2=O)c1 (centres undefined) | 1.1 | 2.4 | 1.9 | 4.4 | 60.8* | -7.7 | 7.4 | 1.0
Cc1cc(C(=O)O)ccc1-c1ccc(/C=C2\NC(=O)N(Cc3ccccc3Cl)C2=O)o1 | x | x | x | x | x | -1.0 | x | x
CN1CCCN(C(=O)C2CCCN(C(=O)c3ccc4c(c3)NC(=O)CS4)C2)CC1 (centres undefined) | 6.3 | -2.5 | -0.1 | 1.3 | 25.3* | x | 9.4 | 3.2
